The values below come from publication PMC5700166.

In this assay the target is T1, GST-Nv-NF-kB (Ser allele) (Nematostella vectensis, UniProt A7UNT2 2-411).
T1 sequence: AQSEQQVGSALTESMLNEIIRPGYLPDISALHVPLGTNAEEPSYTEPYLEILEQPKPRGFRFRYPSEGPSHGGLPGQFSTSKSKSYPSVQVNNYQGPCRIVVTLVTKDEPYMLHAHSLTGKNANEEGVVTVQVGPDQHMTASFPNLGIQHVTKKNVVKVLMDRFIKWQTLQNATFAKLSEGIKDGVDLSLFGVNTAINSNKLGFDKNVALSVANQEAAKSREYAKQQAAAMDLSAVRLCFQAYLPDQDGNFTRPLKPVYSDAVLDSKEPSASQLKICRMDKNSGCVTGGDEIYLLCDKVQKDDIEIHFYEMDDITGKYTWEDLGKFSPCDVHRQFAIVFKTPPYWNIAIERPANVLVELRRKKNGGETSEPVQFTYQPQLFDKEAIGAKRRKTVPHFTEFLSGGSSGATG
Briefly: protein-binding microarray (PBM); PBM: ~300 nM protein, 6 mM HEPES pH 7.8, 80 mM KCl, 0.5 mM EDTA, 0.5 mM EGTA, 6% glycerol, 35 ng/ul poly-dIdC, 1% milk, 1 h, room temperature; Ap Aiptasia and Nv Nematostella (sea anemones) / Co Capsaspora / Aq Amphimedon (sponge) / Dm Drosophila / Hu human; RHD is the Rel homology domain; high values mean tight binding. The conditions noted are these: dsDNA, one strand shown.
As for “CCGATTAACATCAAAGAGCCCCCTGATGTTAATCGGGTCTTGATTCGCTTGACGCTGCTG”, the binding signal is 3.77 z-score.
Then “CCGATTAACATCAAAAAACCCCATGATGTTAATCGGGTCTTGATTCGCTTGACGCTGCTG”, with 6.05 z-score; and “CCGATTAACATCAAAAATATTCCTGATGTTAATCGGGTCTTGATTCGCTTGACGCTGCTG”, with 1.03 z-score.
Sequence “CCGATTAACATCAAAACACCCCTTGATGTTAATCGGGTCTTGATTCGCTTGACGCTGCTG” displayed a binding signal of 2.64 z-score.
Sequence “CCGATTAACATCAGAGATCCCCCTGATGTTAATCGGGTCTTGATTCGCTTGACGCTGCTG” had a binding signal of 6.44 z-score.
Turning to “CCGATTAACATCAAACCCCCCCCTGATGTTAATCGGGTCTTGATTCGCTTGACGCTGCTG”, the binding signal amounted to 5.04 z-score.
In the case of “CCGATTAACATCAAACCCCCCCTTGATGTTAATCGGGTCTTGATTCGCTTGACGCTGCTG”, the binding signal came out at 4.97 z-score.
Next, “CCGATTAACATCAGGCATTCCCATGATGTTAATCGGGTCTTGATTCGCTTGACGCTGCTG”: 1.11 z-score; “CCGATTAACATCAGCCCCCCCCATGATGTTAATCGGGTCTTGATTCGCTTGACGCTGCTG”: 2.7 z-score.
Then “CCGATTAACATCAAGGAGTCCCCTGATGTTAATCGGGTCTTGATTCGCTTGACGCTGCTG”, with 5.36 z-score; and “CCGATTAACATCACAGCAGTACCTGATGTTAATCGGGTCTTGATTCGCTTGACGCTGCTG”, with 3.01 z-score; and “CCGATTAACATCAAGGGGGATACTGATGTTAATCGGGTCTTGATTCGCTTGACGCTGCTG”, with 5.52 z-score.
On to “CCGATTAACATCAAGGGGGGAGATGATGTTAATCGGGTCTTGATTCGCTTGACGCTGCTG”, for which the binding signal was 4.86 z-score.
Then “CCGATTAACATCAAAAGGAAATTTGATGTTAATCGGGTCTTGATTCGCTTGACGCTGCTG”, with 1.08 z-score; and “CCGATTAACATCACTAATCCCCCTGATGTTAATCGGGTCTTGATTCGCTTGACGCTGCTG”, with 6.57 z-score.
Sequence “CCGATTAACATCAGGCCTTCCCCTGATGTTAATCGGGTCTTGATTCGCTTGACGCTGCTG” showed a binding signal of 5.25 z-score.
The sequence “CCGATTAACATCAAAATCACCCCTGATGTTAATCGGGTCTTGATTCGCTTGACGCTGCTG” registered a binding signal of 3.66 z-score.
Then “CCGATTAACATCACTAAACCCCCTGATGTTAATCGGGTCTTGATTCGCTTGACGCTGCTG”, with 6.49 z-score; and “CCGATTAACATCAGGGATGCCCCTGATGTTAATCGGGTCTTGATTCGCTTGACGCTGCTG”, with 4.08 z-score; and “CCGATTAACATCAGATAAACCCCTGATGTTAATCGGGTCTTGATTCGCTTGACGCTGCTG”, with 3.09 z-score.
Then “CCGATTAACATCAAAAACCACCCTGATGTTAATCGGGTCTTGATTCGCTTGACGCTGCTG”, with 4.22 z-score.
Then “CCGATTAACATCAAAATAGCCCCTGATGTTAATCGGGTCTTGATTCGCTTGACGCTGCTG”, with 5.05 z-score; and “CCGATTAACATCACCCCCCCCCGTGATGTTAATCGGGTCTTGATTCGCTTGACGCTGCTG”, with 5.34 z-score.
As for “CCGATTAACATCAAGCTCTAAGGTGATGTTAATCGGGTCTTGATTCGCTTGACGCTGCTG”, the binding signal was 1 z-score.
With “CCGATTAACATCAGGGATTTTTATGATGTTAATCGGGTCTTGATTCGCTTGACGCTGCTG”, the binding signal is 5.24 z-score.
Next, “CCGATTAACATCAGGATATCCCCTGATGTTAATCGGGTCTTGATTCGCTTGACGCTGCTG”: 6.27 z-score.
